Experimental data reported in PubChem BioAssay AID651871 (Sanford-Burnham Center for Chemical Genomics, 2012).
Several values for one entry are separate records, joined by “and”; a condition that tells them apart may be missing. Equal entries are not always repeated.

system: H9c2; assay: protection of cardiomyocytes from stress damage, SAR follow-up, cell-based, panel, H9c2 and HL-1, ATP luminescence, set 2 (AID 651871); details: H9c2/HL-1 cardiomyocytes, H2O2 oxidative stress, with H2O2, run 2, at 79 µM (top of the series);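 note: cells exposed to stressor for 2 h before ATP readout; reference of the scale not given here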

| Compound | activity (protection/inhibition) |
| --- | --- |
| CCOC(=O)c1cccc(NC(=O)CNC(=O)c2cc(-c3cc(OC)c(OC)c(OC)c3)nc3ccccc23)c1 | 114% |
| COc1cc(-c2cc(C(=O)Nc3cccc(C(=O)NCc4ccccc4)c3)c3ccccc3n2)cc(OC)c1OC | 119% |
| COc1ccc2nc(-c3cc(OC)c(OC)c(OC)c3)cc(C(=O)NCC(=O)Nc3ccc(C(C)=O)cc3)c2c1 | 122% and 100% |
| COc1ccc2c(c1OC)C(=O)N1c3ccccc3C(=O)N(Cc3cccc(Cl)c3Cl)C21 (centres undefined) | 101% and 61% |
